Among the data in PubChem BioAssay (NCI) are growth values, retold here.

Assay in all cases: NCI-60 one-dose screen, 48 h (100 = growth as untreated, 0 = no growth, -100 = all killed)
Holding throughout (details): 10 µM unless noted

Test [1] relates to NCI-H23 lung.
For test [2], the system named is NCI-H226 lung.
Test [3] concerns NCI-H322M lung.
Test [4] relates to HOP-62 NSCLC.
Test [5] deals with NCI-H460 lung.
In test [6] the test system is HOP-92 NSCLC.
The test system of test [7] is NCI-H522 lung.
Test [8] relates to A549/ATCC NSCLC.
The test system of test [9] is 786-0 renal.
In test [10] the test system is COLO 205 colon.
The subject of test [11] is DU-145 prostate.
The test system of test [12] is K-562 leukemia.
In test [13] the test system is MALME-3M melanoma.
Test [14] has as its system MDA-MB-231 breast.
For test [15], the system named is RXF 393 renal.
Test [16] deals with SF-268 CNS.
For test [17], the system named is SF-295 CNS.
Test [18] has as its system SF-539 CNS.
In test [19] the test system is UACC-257 melanoma.
In test [20] the test system is M14 melanoma.

The panel holds about 83,000 compounds, 20% with a hit somewhere; the sample as a whole holds those more often.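 48-hour exposure, single concentration, 96-well plates; percent growth endpoint where 0 means no net growth. Active: below 10.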 Unmarked numbers belong to inactive results. Active and inactive are the calls of the source.

Regarding `Cc1ccc(/C=C/c2c(C(=O)/C=C/c3ccc(C(F)(F)F)cc3)c(C)nc3ccccc23)cc1`, the growth in test [1] is -31.3% (active); in [2], -46.1% (active); in test [3] it was -1.68% (active); in [4], -37.2% (active); in [5] it was -69.6% (active); in test [6] it was -76% (active). The growth in test [7] is -10.5% (active); in test [8], 77.2%; in test [9], -74.9% (active); in test [10], -24.3% (active); in test [11] it was -78.3% (active); in test [12] it was -16.6% (active). The growth in test [13] is -65.4% (active); in [14] it was -40.5% (active); in test [15], -87.8% (active); in test [16] it was -5% (active); in test [17] it was -75.8% (active); in test [18], -83.4% (active). Further, the values for the growth in test [19] and in test [20] were -17.7% (active) and -35.8% (active), respectively.

`N#C/C(=C/C=C/c1cccc(Cl)c1)S(=O)c1ccccc1` (stereo not given): the growth is -43.6% (active) in [1]; -33% (active) in [2]; -44.9% (active) in [3]; -17.4% (active) in [4]; -22.1% (active) in test [5]; -60.9% (active) in test [6]. Also, the growth is -89.2% (active) in test [7]; 1.83% (active) in test [8]; -88.7% (active) in [9]; -63.1% (active) in test [10]; -92.6% (active) in test [11]; 2.14% (active) in test [12]. Moreover, the growth in test [13] is -41.5% (active); in test [14], -57.6% (active); in test [15], -87.6% (active); in [16], -59.2% (active); in [17] it was -28.9% (active); in test [18] it was -50.3% (active). The growth is -46.8% (active) in [19] and -52.6% (active) in test [20].

Regarding `Cc1nn(-c2ccccc2)c2nc3c(c(-c4ccc(Cl)cc4)c12)CNC1(CCSCC1)N3`, the growth in test [1] is 97.4%; in test [2] it was 81.2%; in test [3], 100%; in test [4] it was 93.6%; in [5] it was 99.6%; in test [6] it was 74.1%. Also, the growth was 110% in test [7]; 87% in test [8]; 105% in test [9]; 94.5% in test [10]; 110% in test [11]; 93.1% in test [12]. The growth in test [13] was 96.5%; in [14], 96.9%; in [15], 88.8%; in test [16], 101%; in [17] it was 103%; in test [18], 110%. The values for the growth in [19] and in test [20] were 107% and 94.1%, respectively.

Take `CCN(CCNc1ccc(C)c2sc3ccccc3c(=O)c12)CC(C)(C)O`: the growth in [1] was 86.7%; in test [2], 96.7%; in test [3], 90.4%; in [4] it was 82.8%; in test [5], 30.3%; in test [6], 50.9%. For the same compound, the growth was 74.2% in [7]; 40.8% in test [8]; 70.4% in test [9]; 67.8% in test [10]; 95.7% in test [11]; -34.5% (active) in test [12]. Further, the growth in [13] is 89.1%; in [14], 78%; in test [15], 74.7%; in test [16], 83.3%; in [17], -17.6% (active); in test [18], 78.9%. The growth in test [19] is 95.9%; in test [20], 73.2%.

For the compound `COc1ccc(-c2ccc3c(c2)sc2nc(-c4ccc(F)cc4)cn23)cc1`, the growth in test [1] is 81.1%; in [2], 80.8%; in test [3] it was 67.7%; in [4] it was 66.3%; in test [5] it was 15.4%; in [6], 65.8%. Further, the growth in test [7] was 66.1%; in test [8], 30%; in test [9], 76.2%; in test [10], 1.69% (active); in [11], 60.3%; in test [12] it was 76.6%. Moreover, the growth in [13] was 101%; in [14], 93.5%; in test [15], 98.8%; in test [16], 110%; in test [17], 32.5%; in [18], 100%. For the same compound, the growth in test [19] is 80.9%; in [20], 98%.

`COCCN(C(=O)c1ccc(F)cc1F)c1c(N)n(Cc2ccccc2)c(=O)[nH]c1=O`: the growth was 95.4% in test [1]; 94.7% in test [2]; 99.8% in test [3]; 103% in [4]; 116% in [5]; 59.3% in test [6]. Besides, the growth in test [7] was 98.3%; in test [8], 101%; in test [9] it was 102%; in test [10] it was 124%; in test [11] it was 120%; in test [12] it was 96.6%. Besides, the growth in test [13] is 120%; in test [14], 106%; in test [15], 101%; in test [16], 111%; in [17], 108%; in [18] it was 108%. Besides, the results for the growth in test [19] and in [20] were 106% and 112%, respectively.

On to `Clc1ccc(-c2c3ccc(=[N+]4CCCCC4)cc-3oc3cc(N4CCCCC4)ccc23)cc1`, for which the growth in [1] was -85.2% (active); in test [2], -87.6% (active); in [3], -88.4% (active); in test [4] it was -89% (active); in test [5], -76.2% (active); in test [6] it was -70.1% (active). Further, the growth is -87.7% (active) in test [7]; -67.4% (active) in test [8]; -96.5% (active) in [9]; -71.1% (active) in [10]; -91.7% (active) in [11]; -34.1% (active) in [12]. In addition, the growth is -76.4% (active) in test [13]; -81.7% (active) in test [14]; -91.2% (active) in [15]; -89.6% (active) in test [16]; -72.6% (active) in test [17]; -93.4% (active) in test [18]. Besides, the growth in [19] was -78.5% (active); in test [20], -92.7% (active).

On to `COc1ccc(-c2nc(SCCC(C)C)nc(N/N=C\c3ccccc3O)c2C#N)cc1`, for which the growth in test [1] is 83.2%; in test [2] it was 84.4%; in [3], 82.7%; in test [4], 92.5%; in [5], 59.1%; in test [6], 88.4%. Besides, the growth in test [7] is 84.6%; in test [8], 78.2%; in test [9] it was 88.9%; in [10] it was 96.4%; in test [11], 95.7%; in test [12], 91.6%. Besides, the growth in test [13] was 89.6%; in test [14], 85.1%; in test [15], 76.1%; in [16], 78%; in test [17] it was 94.2%; in [18], 90.9%. The growth in [19] was 89.8%; in [20] it was 98.3%.
